Reference: PubChem BioAssay AID743468 (Broad Institute, 2014)
Some of the results follow. Active and inactive are the calls of the source.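 Rule for the calls: active = fitted curve reaching a 40% PDK4 expression rise at or below the top valid tested dose; inconclusive = no clear call, values can overlap the other calls; inactive = the rest, including shifts the wrong way.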

Experiment: change in PGC-1a target gene PDK4 expression, dose response, C2C12 myotubes, RT-qPCR, cherry-pick (AID 743468)
Settings: PGC-1a adenovirus, PDK4 mRNA qPCR; series mostly up to 19.5 µM

## N#Cc1ccc(-c2ccc(C3[C@@H]4CN(S(=O)(=O)c5ccc(F)cc5)C[C@H]3N4)cc2)cc1 (stereo partly specified)
  outcome: inactive
